This assay has as its target Estrogen receptor (Homo sapiens) (UniProt P03372). The assay is described as follows: displacement of fluorescent estrogen from ERalpha – cell-based, Cos7 ERalpha-GFP, flow cytometry, primary screen (AID 1211).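 Note: 0% = DMSO vehicle wells and 100% = no E2-Alexa633 signal left.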 To be noted: fluorescent ligand competition, stronger effect = higher value. (In general: A flow cytometer gives signals particle by particle.)

Calls of active or inactive are those of the source. The rule behind the calls is not given here.

Sequence of Estrogen receptor (Homo sapiens) (P03372 whole entry, looked up): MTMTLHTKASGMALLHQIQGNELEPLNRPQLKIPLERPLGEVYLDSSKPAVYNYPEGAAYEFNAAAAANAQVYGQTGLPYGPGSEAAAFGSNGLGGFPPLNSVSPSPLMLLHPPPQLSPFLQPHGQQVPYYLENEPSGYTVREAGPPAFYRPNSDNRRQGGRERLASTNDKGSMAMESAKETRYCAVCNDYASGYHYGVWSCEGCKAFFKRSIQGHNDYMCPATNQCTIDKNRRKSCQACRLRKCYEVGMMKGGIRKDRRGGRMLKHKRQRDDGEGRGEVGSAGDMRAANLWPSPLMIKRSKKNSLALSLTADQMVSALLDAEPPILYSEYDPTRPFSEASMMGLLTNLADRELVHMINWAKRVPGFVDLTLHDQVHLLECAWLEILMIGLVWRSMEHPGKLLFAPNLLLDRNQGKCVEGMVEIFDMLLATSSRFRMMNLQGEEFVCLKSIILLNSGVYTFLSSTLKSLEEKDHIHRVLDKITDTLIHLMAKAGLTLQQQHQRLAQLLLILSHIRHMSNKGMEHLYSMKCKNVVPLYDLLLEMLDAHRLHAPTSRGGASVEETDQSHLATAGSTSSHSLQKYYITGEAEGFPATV

Regarding `CC(=O)c1ccc(NCC(=O)N2CCN(c3ccccc3)CC2)cc1`, the inhibition of ligand binding by setting is: (at 10 µM) 58% (inactive); (binding inhibition, at 0.1 µM) 18%.

On to `O=C(Nc1cccc(-c2cnc3ccccc3n2)c1)c1cccc(NC(=O)c2ccco2)c1`, for which the inhibition of ligand binding was 68% (active) (at 10 µM) and 23% (binding inhibition, at 0.1 µM).

Turning to `COC1=C/C(=C/c2c(N)n3cc(C)sc3nc2=O)C=CC1=O`, the inhibition of ligand binding (at 10 µM) is 34% (inactive) and the inhibition of ligand binding (binding inhibition, at 0.1 µM) is 10%.

As for `CC(=O)N1c2ccc(Cl)cc2C2C=CCC2C1c1cccc2ccccc12` (stereo unspecified), the inhibition of ligand binding is, setting by setting: (at 10 µM) 0% (inactive); (binding inhibition, at 0.1 µM) 13%.

In the case of `COc1ccc(/C=N/NC(=O)c2nc(-c3ccccc3)cc(-c3ccccc3)n2)cc1O`, the inhibition of ligand binding was 56% (active) (at 10 µM) and 97% (binding inhibition, at 0.1 µM).

As for `CCN1CCN(Cc2c(O)c(Cl)cc3c(C)cc(=O)oc23)CC1`, the inhibition of ligand binding is 31% (inactive) (at 10 µM) and 28% (binding inhibition, at 0.1 µM).

Regarding `COc1ccc2cc3c(N)nn(C(=O)Cc4ccc(Cl)cc4)c3nc2c1`, the inhibition of ligand binding (at 10 µM) was 18% (inactive) and the inhibition of ligand binding (binding inhibition, at 0.1 µM) turned out to be 16%.

On to `Cc1ccccc1NC(=O)CSc1nnc(-c2ccco2)c(-c2ccco2)n1`, for which the inhibition of ligand binding reads like this: (at 10 µM) 47% (active); (binding inhibition, at 0.1 µM) 66%.

For `C1=C(N2CCOCC2)/C(=C/c2nc3ccccc3[nH]2)CC1`, the inhibition of ligand binding (at 10 µM) is 50% (inactive) and the inhibition of ligand binding (binding inhibition, at 0.1 µM) stood at 41%.

As for `O=C(NCc1ccco1)c1cc2c(s1)CSC2`, the inhibition of ligand binding is, setting by setting: (at 10 µM) 24% (inactive); (binding inhibition, at 0.1 µM) 25%.

As for `O=C(c1cc2ncc(Br)cn2n1)N1CCOCC1`, the inhibition of ligand binding is 54% (inactive) (at 10 µM) and 25% (binding inhibition, at 0.1 µM).

For `Cc1ccc(OCCN2CCN(CC(O)Cn3c4ccccc4c4ccccc43)CC2)cc1` (stereo unspecified), the inhibition of ligand binding is, setting by setting: (at 10 µM) 37% (inactive); (binding inhibition, at 0.1 µM) 33%.

In the case of `Oc1ccc(-c2nc(-c3ccc(O)c(O)c3)cs2)cc1`, the inhibition of ligand binding runs as follows: (at 10 µM) 68% (active); (binding inhibition, at 0.1 µM) 39%.

In the case of `O=C(CSc1nnc(SCC(=O)c2ccco2)s1)c1ccco1`, the inhibition of ligand binding is, setting by setting: (at 10 µM) 14% (inactive); (binding inhibition, at 0.1 µM) 28%.

`Nc1ccc(-n2cnc3cc([N+](=O)[O-])ccc32)cc1`: the inhibition of ligand binding reads like this: (at 10 µM) 41% (active); (binding inhibition, at 0.1 µM) 66%.

Consider `Cc1cc(-c2nn3c(-c4ccccc4)nnc3s2)c2ccccc2n1`, for which the inhibition of ligand binding was 23% (inactive) (at 10 µM) and 24% (binding inhibition, at 0.1 µM).

With `O=C(CCCn1c(=S)[nH]c2ccccc2c1=O)N1CCN(c2cccc(Cl)c2)CC1`, the inhibition of ligand binding (at 10 µM) is 55% (inactive) and the inhibition of ligand binding (binding inhibition, at 0.1 µM) worked out at 15%.

For the compound `CC1=C(SCCC#N)S/C(=C2\SC(C)=C(SCCC#N)S2)S1`, the inhibition of ligand binding is 59% (inactive) (at 10 µM) and 11% (binding inhibition, at 0.1 µM).

Consider `COc1ccc(CNC(=O)c2cc(-c3cccs3)on2)cc1`, for which the inhibition of ligand binding was 40% (active) (at 10 µM) and 90% (binding inhibition, at 0.1 µM).

Take `NC(=O)c1c(NC(=O)c2cccs2)sc2c1CCCCCC2`: the inhibition of ligand binding runs as follows: (at 10 µM) 0% (inactive); (binding inhibition, at 0.1 µM) 22%.

For `CCOC(=O)Cc1cc(-c2ccc(O)cc2)nc2ccc3ccccc3c12`, the inhibition of ligand binding is, setting by setting: (at 10 µM) 37% (inactive); (binding inhibition, at 0.1 µM) 15%.

Consider `CCCCN(CCCC)S(=O)(=O)c1ccc(NC(=O)Cc2cccs2)cc1`, for which the inhibition of ligand binding (at 10 µM) is 61% (inactive) and the inhibition of ligand binding (binding inhibition, at 0.1 µM) stood at 46%.

Consider `Nc1nc(-c2ccc3c(c2)NC(=O)CO3)cs1`, for which the inhibition of ligand binding reads like this: (at 10 µM) 32% (inactive); (binding inhibition, at 0.1 µM) 12%.

For the compound `COc1ccc2[nH]c3nc(SCc4nnc(-c5ccc(C)cc5)o4)nnc3c2c1`, the inhibition of ligand binding by setting is: (at 10 µM) 64% (inactive); (binding inhibition, at 0.1 µM) 3%.

On to `Cc1cccc2cc(C(c3nnnn3C(C)(C)C)N(Cc3ccco3)CC3CCCO3)c(=O)[nH]c12` (stereo unspecified), for which the inhibition of ligand binding (at 10 µM) was 31% (inactive) and the inhibition of ligand binding (binding inhibition, at 0.1 µM) came to 7%.

Take `CCC(=O)Oc1ccc(/C(CC)=C(\CC)c2ccc(OC(=O)CC)cc2)cc1`: the inhibition of ligand binding is 77% (active) (at 10 µM) and 86% (binding inhibition, at 0.1 µM).

For the compound `Cn1ccnc1SCC(=O)Nc1ccc2nc(SCC(=O)NC3CC3)sc2c1`, the inhibition of ligand binding (at 10 µM) was 30% (active) and the inhibition of ligand binding (binding inhibition, at 0.1 µM) is 78%.

As for `Cc1ccc(C2=Nc3ccccc3N=C(c3ccco3)C2)c(O)c1`, the inhibition of ligand binding reads like this: (at 10 µM) 2% (inactive); (binding inhibition, at 0.1 µM) 26%.

As to `CC1(C)OC(C)(C)/C(=C/Nc2ccc(O)cc2)C1=O`, the inhibition of ligand binding is 10% (inactive) (at 10 µM) and 12% (binding inhibition, at 0.1 µM).

Regarding `Nc1ccc(-c2cc(-c3cccc(N)c3)nc(-c3ccccc3)n2)cc1`, the inhibition of ligand binding reads like this: (at 10 µM) 42% (inactive); (binding inhibition, at 0.1 µM) 2%.

For the compound `CC1CCc2c(sc(NC(=O)c3ccc(Cn4cc([N+](=O)[O-])cn4)o3)c2C#N)C1` (stereo unspecified), the inhibition of ligand binding (at 10 µM) was 44% (inactive) and the inhibition of ligand binding (binding inhibition, at 0.1 µM) came to 39%.

In the case of `CCCSC1=N/C(=C\C=C\c2ccco2)C(=O)S1`, the inhibition of ligand binding by setting is: (at 10 µM) 0% (inactive); (binding inhibition, at 0.1 µM) 31%.

Regarding `COc1ccc(-c2ccc(=O)[nH]n2)cc1`, the inhibition of ligand binding by setting is: (at 10 µM) 22% (inactive); (binding inhibition, at 0.1 µM) 52%.

For the compound `CCc1nc2sc3ccccc3c(=O)c2c(=O)n1Cc1ccco1`, the inhibition of ligand binding reads like this: (at 10 µM) 0% (inactive); (binding inhibition, at 0.1 µM) 23%.

For the compound `O=C(O)c1cc(-c2ccco2)nc2ccccc12`, the inhibition of ligand binding reads like this: (at 10 µM) 57% (inactive); (binding inhibition, at 0.1 µM) 21%.

Take `COc1ccc(N2Cc3cccc(C(=O)O)c3C2=O)cc1`: the inhibition of ligand binding was 26% (inactive) (at 10 µM) and 44% (binding inhibition, at 0.1 µM).

`COC(=O)c1ccccc1NC(=O)c1noc2c1CCC2`: the inhibition of ligand binding is, setting by setting: (at 10 µM) 25% (inactive); (binding inhibition, at 0.1 µM) 21%.

Turning to `C=CCn1c(SCC(=O)NC(=O)NCc2ccco2)nc2sc(CC)cc2c1=O`, the inhibition of ligand binding is 10% (inactive) (at 10 µM) and 3% (binding inhibition, at 0.1 µM).

As for `O=C(Cn1ncc2c(=O)oc3ccccc3c21)Nc1nc2ccccc2s1`, the inhibition of ligand binding is 7% (inactive) (at 10 µM) and 22% (binding inhibition, at 0.1 µM).

On to `Brc1cc2c(cc1C1Nc3ccccc3C3C=CCC31)OCO2` (stereo unspecified), for which the inhibition of ligand binding is, setting by setting: (at 10 µM) 0% (inactive); (binding inhibition, at 0.1 µM) 14%.

`Oc1ccc(-c2cn3c(n2)SCC3)cc1`: the inhibition of ligand binding (at 10 µM) is 37% (inactive) and the inhibition of ligand binding (binding inhibition, at 0.1 µM) amounted to 22%.

Consider `Cc1ccc(C)n1-c1sccc1C(=O)O`, for which the inhibition of ligand binding reads like this: (at 10 µM) 36% (inactive); (binding inhibition, at 0.1 µM) 36%.

Turning to `O=C(Nc1ccccc1[N+](=O)[O-])C1=C(O)CCn2c1nc1ccccc12`, the inhibition of ligand binding (at 10 µM) is 20% (inactive) and the inhibition of ligand binding (binding inhibition, at 0.1 µM) came out at 37%.

Values taken from PubChem BioAssay AID1211 (NMMLSC, 2008).
